This excerpt belongs to a sample that is enriched for hits.
DT40 TDP1 no CPT = qHTS for Inhibitors of human tyrosyl-DNA phosphodiesterase 1 (TDP1): qHTS in cells in absence of CPT. DT40 Tdp1-/- hTDP1 cells, no CPT, ATP luminescence, 48 h. actives 15% (n = 420,000). Potency, µM (top dose mostly 46.2 µM), for the others: at the highest dose activity change, negative = growth inhibition, most hits filed as inhibitors. AID 686978, 2013; further: potency means the concentration at half of the fitted maximal effect; nearly all actives have a fitted effect of over 55% in size
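Luminescent ATP content (CellTiter-Glo) served as the growth readout. Knockout chicken DT40 cells expressing human TDP1 were exposed to compounds without camptothecin for a minimum 48 hr at 37 °C.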
HT1080NT lethal = kills 2HG-producing HT-1080-NT fibrosarcoma cells | HT-1080-NT fibrosarcoma viability, CellTiter-Glo ATP luminescence, 48 h | Potency, µM (series often up to 46.1 µM), without a hit: top-dose activity, negative = less viability, most hits filed as cytotoxic | actives 1.6% (n = 360,000) | AID 686970;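 further: NT is the 2HG producing partner of a matched IDH1 knockdown line; potency means the concentration at half of the fitted maximal effect; 0% = DMSO-treated cells and -100% = media-only wells without cells; nearly all actives have a fitted effect of over 55% in size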
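Fibrosarcoma NT cells, 750 per well in 5% FBS RPMI, were exposed to compound for 48 hours. Viability: CellTiter-Glo luminescence.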
HT1080 IDH1KD tx = toxicity to HT-1080 IDH1 knockdown cells (counter line); AID 686971; Potency, µM (titrated, usually from 46.1 µM), for the others: top-dose activity, negative = toxicity, hits mostly cytotoxic; HT-1080 IDH1 knockdown viability, ATP luminescence, 48 h; actives 2% (n = 360,000);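 further: potency means the concentration at half of the fitted maximal effect; 0% = DMSO wells and -100% = cell-free medium wells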
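Using the IDH1-knockdown HT-1080 line run in the same batch and compound series as the NT line, viability after 48 h at 37 °C was determined by CellTiter-Glo luminescence and expressed as % activity.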
TDP1 cell CPT = growth inhibition of DT40 Tdp1-/-;hTDP1 cells with camptothecin (screen for TDP1 inhibitors); chicken DT40 Tdp1-/-;hTDP1 cells + 20 nM CPT, ATP luminescence, 48 h; AID 686979; actives 12% (n = 420,000); Potency, µM (doses to about 46.2 µM), without a hit: top-dose activity change, negative = growth inhibition, actives largely listed as inhibitors; further: potency means the concentration at half of the fitted maximal effect; nearly all actives have a fitted effect of over 55% in size
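Chicken DT40 Tdp1-/- cells complemented with human TDP1, 400 cells/well, exposed to compounds plus 20 nM camptothecin for at least 48 h at 37 C; viability read as ATP content by CellTiter-Glo luminescence.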
IL1B secr inh = inflammasome signaling inhibition, IL-1 beta readout; THP-1 LPS/ATP IL-1B secretion, AlphaLISA, 16 h; stronger effect = lower value; activity change, % at 57.5 µM; actives 4.7% (n = 360,000); AID 743279; in the data active means activity change below about -50%; inconclusive means mostly about -30% to -49%
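Secreted IL-1B measured by AlphaLISA bead assay after 16 h compound exposure of THP-1 cells; compounds (final up to 57.5 uM) added 1 h before LPS (250 ng/mL) and ATP (1.25 mM) stimulation; lower signal means less secretion.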
ALOX12 inh = ALOX12 (human) lipoxygenase inhibition; purified 12hLO, xylenol orange hydroperoxide absorbance; P18054; Potency, µM (highest dose often 108 µM), inactives show top-dose activity change, negative = inhibition, most hits filed as inhibitors; AID 1671190; actives 1.1% (n = 580,000); further: potency means the concentration at half of the fitted maximal effect
Target sequence (P18054 whole entry, looked up): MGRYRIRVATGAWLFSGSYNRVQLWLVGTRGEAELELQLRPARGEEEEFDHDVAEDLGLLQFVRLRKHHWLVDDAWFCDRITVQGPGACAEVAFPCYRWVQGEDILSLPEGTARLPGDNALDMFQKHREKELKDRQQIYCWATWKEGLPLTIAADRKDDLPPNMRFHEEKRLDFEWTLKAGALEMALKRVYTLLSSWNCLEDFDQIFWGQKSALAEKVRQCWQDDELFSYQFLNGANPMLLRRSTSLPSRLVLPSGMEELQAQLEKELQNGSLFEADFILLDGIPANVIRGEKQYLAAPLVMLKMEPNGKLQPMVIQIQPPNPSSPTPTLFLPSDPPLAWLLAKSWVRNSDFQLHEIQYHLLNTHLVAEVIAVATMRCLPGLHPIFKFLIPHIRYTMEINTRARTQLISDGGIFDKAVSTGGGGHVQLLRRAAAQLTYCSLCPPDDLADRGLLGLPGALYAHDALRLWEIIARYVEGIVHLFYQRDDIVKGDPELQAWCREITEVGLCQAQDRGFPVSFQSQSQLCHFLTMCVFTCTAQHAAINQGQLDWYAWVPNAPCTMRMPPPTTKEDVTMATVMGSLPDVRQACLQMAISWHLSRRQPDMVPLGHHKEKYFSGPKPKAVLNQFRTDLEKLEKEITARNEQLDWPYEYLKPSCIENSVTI
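Purified human 12hLO at 150 nM in 25 mM Hepes, 0.01% Triton X-100, pH 7.0, preincubated 15 min at room temperature with compound. Reaction started with 40 uM arachidonic acid, 30 min at room temperature. Hydroperoxide measured by Fe-xylenol orange, 573/405 nm absorbance ratio.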
* marks the source's active call; other numbers are inactive results; ? = inconclusive; / = not tested or not shown; [ ] = another dose, or the depositor's remark. Unless noted, the call rests on the fitted dose curve; in most records, active means well fitted curve in the direction sought with a large enough effect; inconclusive means small, poorly fitted or top-dose-only effect, or another doubt; inactive means no such curve, though single readings can be large; an effect the other way counts as inactive or inconclusive. Unless noted, on the % scale 0 is the no-effect control and ±100 the full control effect.

SMILES	DT40 TDP1 no CPT	HT1080NT lethal	HT1080 IDH1KD tx	TDP1 cell CPT	IL1B secr inh	ALOX12 inh
CCOC(CNC(=O)c1cccn2c(=O)c3c(C)c(C)sc3nc12)OCC	18.4µM*	15.9%	0.0%	16.4µM*	0.5	-2.0%
COc1ccccc1C/C(N)=N/OC(=O)/C=C/c1ccccc1	-3.8%	?	?	?	-56.5*	2.2%
CNCC(=O)N1CCc2ncnc(N3CCSCC3)c2CC1	/	/	/	/	/	31.0%
COc1cc(CNC(=O)c2ccc3nc(Cc4ccccc4F)oc3c2)cc(OC)c1OC	/	/	/	/	/	8.3%
Cc1cccc(OCC(=O)Nc2ccc(N3CCN(C(=O)c4ccco4)CC3)cc2)c1C	?	-23.8%	-12.1%	?	28.2	0.0%
CCOC(=O)C1CCN(Cc2cc(=O)oc3c(C)cc(C)cc23)CC1	/	/	/	/	/	-1.3%
COc1ccc(/C=C(/C#N)c2nc(-c3ccc(-c4ccccc4)cc3)cs2)cc1OC	11.6µM*	/	/	?	/	-18.8%
O=C1COc2ccccc2C(c2nc3ccccc3[nH]2)N1Cc1ccccc1 (stereo not drawn)	16.4µM*	-0.5%	1.7%	?	11.7	-10.4%
Fc1ccc(CSc2ncc(-c3ccccc3)nn2)cc1	/	/	/	/	/	-31.4%
COc1cc(NC(=O)c2cc(Cl)ccc2Cl)ccc1-c1cc2ccccc2oc1=O	-27.9%	5.6%	-25.6%	?	-15.0	21.4%
N#C/C(=N\Nc1ccc(S(=O)(=O)N2CCCCCC2)cc1)C(N)=S	?	?	-24.5%	?	-23.8	?
CC(C)CC1=NN(C(=O)c2cccnc2)C(O)(C(F)(F)F)C1 (stereo not drawn)	2.91µM*	6.9%	17.0%	4.11µM*	14.0	27.7%
CC1CCN(C(=O)Cn2cc(SCC(=O)Nc3ccccc3C(F)(F)F)c3ccccc32)CC1	20.6µM*	/	/	?	/	-0.9%
CCCn1c(=O)c(C(=O)OCC)c(O)c2cc(Br)ccc21	-50.6%	-2.3%	-4.6%	-26.2%	17.3	0.3%
CC(C)N(C(=O)Cn1cc(S(=O)(=O)Cc2ccc(Br)cc2)c2ccccc21)C(C)C	16.4µM*	/	/	23.1µM*	/	0.0%
COc1ccc(-c2oc3cc(O[C@@H]4OC(CO)C(O)C(O)C4O)c(OC)c(O)c3c(=O)c2OC)cc1O (stereo partly drawn)	14.6µM*	/	/	?	/	/
CCCCNC(=S)NNC(=O)c1c(Cl)c(C)nn1C	16.4µM*	15.7%	8.8%	23.1µM*	8.2	14.4%
CCN1C(=O)C(CC(=O)Nc2ccc(OC)cc2)N(Cc2ccc(OC)c(OC)c2)C1=S (stereo not drawn)	?	-5.2%	-5.5%	-13.2%	-12.2	?
O=c1oc2ccccc2cc1-c1csc(Nc2nc3c(F)cccc3s2)n1	16.4µM*	-9.8%	?	14.6µM*	16.0	-25.6%
CNC(=O)CN(C)c1nc(C(F)(F)F)nc2ccccc12	/	/	/	/	/	26.8%
Cc1ccccc1NC(=O)c1c(C)oc2ccc(O)c(CN3CCCCCC3)c12	20.6µM*	/	/	23.1µM*	/	-23.4%
COc1ccc(S(=O)(=O)NCCc2csc(-c3ccc(F)cc3)n2)cc1	14.6µM*	/	/	11.6µM*	/	-29.1%
O=C(c1cccc(F)c1)N1CCC2(CC1)CCN(c1ccccn1)CC2	?	/	/	?	/	3.9%[57.4 µM]
COc1cc(OC)cc(-c2c(-c3cccs3)c3cc(-c4ccc5cc[nH]c5c4)ccc3n2C)c1	13µM*	-20.7%	-6.0%	?	-10.3	-9.8%
Cc1ccc(OCC(=O)c2cc(C)n(-c3ccccc3)c2C)c([N+](=O)[O-])n1	14.6µM*	-0.1%	-28.0%	?	-5.1	0.0%
SMILES	DT40 TDP1 no CPT	HT1080NT lethal	HT1080 IDH1KD tx	TDP1 cell CPT	IL1B secr inh	ALOX12 inh
Cc1ccc(NC(=O)c2nn(Cc3ccccc3)c(=O)c3ccccc23)c(Cl)c1	/	/	/	/	/	1.9%
O=C(COc1ccccc1[N+](=O)[O-])N/N=C/c1ccc(O)c([N+](=O)[O-])c1	-15.0%	-0.1%	-10.4%	?	27.9	-2.0%
COCCN(CCOC)C(=O)c1cc2sc3ccccc3c2s1	?	-2.5%	-2.5%[9.24 µM]	?	?	-14.8%
CCN(CC)CCCNC(=O)/C=C/C(=O)O	20.6µM*	-3.8%	2.9%	18.4µM*	-1.0	470.9%
COc1ccc(Cn2ccc3nc(C)c(C(=O)N4CCN(c5cc(C)ccc5C)CC4)cc3c2=O)cc1	23.1µM*	/	/	20.6µM*	/	2.6%
Cc1ccc(OCC(=O)N2CCN(c3nnc(-c4ccccc4)c4ccccc34)CC2)cc1	?	?	?	?	-72.8*	0.0%
CCOC(=O)c1cc(-c2ccc(S(=O)(=O)N3CCN(c4cccc(C)c4C)CC3)s2)on1	/	/	/	/	/	5.7%
Cc1c(C(=O)OC(C)C(=O)N2CCNC2=O)oc2ccc(Cl)cc12 (stereo not drawn)	/	/	/	/	/	-10.6%
c1ccc(-c2ccc(C3=Nn4c(nnc4-c4cccs4)SC3)cc2)cc1	?	-12.3%	-1.4%	?	24.5	182.4%
C[n+]1cccc2ccc3c(c21)OC(N)=C(C#N)C3c1ccccc1 (stereo not drawn)	?	?	?	24.8%	/	2.4%
O=C(CN1CCC(n2nnc3cc(F)ccc32)CC1)Nc1ccccc1N1CCOCC1	18.4µM*	0.3%	-22.0%	16.4µM*	-19.0	3.7%
CCOC(=O)C1(CC2CCCCO2)CCN(S(=O)(=O)c2cccc(F)c2)CC1 (stereo not drawn)	-7.9%	-7.4%	-3.1%	-13.8%	15.6	-14.3%
Cc1ccc(C(=O)Nc2ccccc2N2CCCCC2)cc1[N+](=O)[O-]	16.4µM*	9.6%	2.4%	?	79.1	-16.7%
CS(=O)(=O)c1ccc(C(=O)OCC(=O)N2CCN(CCC3CCCCC3)CC2)cc1[N+](=O)[O-]	/	/	/	/	/	-2.1%
O=c1c2c3c(sc2n2cnnc2n1-c1ccccc1)CCCCC3	/	/	/	/	/	-22.3%
CN1CCN(c2cc(-c3ccc(F)cc3C(F)(F)F)nc(N)n2)CC1	/	/	/	/	/	41.1%
CCOc1cc(C(=O)N=c2sccn2C)cc(Br)c1OC	18.4µM*	14.8%	-5.5%	18.4µM*	?	?
Cc1ncc(C(=O)N2CCC3(CC2)Nc2ccccc2NC3=O)c(=O)[nH]1	/	/	/	/	/	19.2%
Cc1ccsc1CN(C)C(=O)C(NC(=O)c1cccc(S(=O)(=O)N2CCOCC2)c1)C(C)C (stereo not drawn)	?	-2.0%	-8.2%	11.6µM*	-0.3	-2.6%
COc1ccc(S(=O)(=O)N2c3cc(C)ccc3OCC2C(C)(C)C)cc1 (stereo not drawn)	?	5.8µM*	5.8µM*	16.4µM*	23.5	0.0%
CCn1ncc(CN2CCCC(C(=O)Nc3cccc(-c4cc5ccccc5[nH]4)c3)C2)c1C (stereo not drawn)	?	?	?	20.6µM*	-93.6*	-24.1%
